PubChem BioAssay (NCI)
This is part of a sample that, as a whole, favours compounds with a hit. Of some 79,000 tested, about 15% had one in any assay. Active and inactive are the calls of the source. No stated cut-off is given here; in the data, active means growth inhibition above about 70%; inactive means the rest.

Tests used:
[1] = NCI Yeast Anticancer Drug Screen. Data for the rad50 strain (AID 155);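 further: 0% = growth of vehicle-only cultures of the same strain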; settings: S. cerevisiae rad50 strain growth inhibition, hits give high values
Outline: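 Inhibition values express reduced yeast growth in compound-treated cultures relative to vehicle-treated controls.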

[2] = NCI Yeast Anticancer Drug Screen. Data for the mec2-1 strain (AID 157); settings: S. cerevisiae mec2-1 strain, hits give high values
Outline: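 Cells of the genetically defined mec2-1 yeast strain are incubated with test compound. Inhibition of growth is calculated against vehicle-treated controls.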

[3] = NCI Yeast Anticancer Drug Screen. Data for the sgs1 mgt1 strain (AID 161);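 further: 0% = growth of cultures given vehicle only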; settings: S. cerevisiae sgs1 mgt1 strain, hits give high values
Outline: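 Read-out: growth inhibition vs vehicle controls. Cells: mutant yeast strain deficient in DNA damage repair.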

[4] = NCI Yeast Anticancer Drug Screen. Data for the cln2 rad14 strain (AID 165);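 further: 0% = growth equal to vehicle treated cultures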; settings: S. cerevisiae cln2 rad14 strain, hits give high values
Outline: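 The screen exposed genetically defined yeast (cln2 rad14) to test compounds and scored growth inhibition relative to vehicle-treated controls.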

[5] = NCI Yeast Anticancer Drug Screen. Data for the bub3 strain (AID 167); settings: S. cerevisiae bub3 mutant strain, hits give high values
Outline: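 Steps: expose the mutant yeast strain to compound; grow alongside vehicle-treated cultures; measure growth; express inhibition against the vehicle cultures.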

[6] = NCI Yeast Anticancer Drug Screen. Data for the mlh1 rad18 strain (AID 175); settings: S. cerevisiae mlh1 rad18 strain growth inhibition, hits give high values
Outline: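 Compound-treated yeast growth, normalised to vehicle controls. Strain bears defined DNA repair mutations.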

[7] = at 5.0 µM (retest, dose inferred, filed as 0.5)
[8] = at 50.0 µM (retest, dose inferred, filed as 5.0)

Measured: growth inhibition

O=C([O-])C(F)(F)C(F)(F)F.[C-]#[O+].[C-]#[O+].[C-]#[O+].[C-]#[O+].[C-]#[O+].[Re]
inactive: [1]; [7] 15% | [1]; [8] 15% | [2]; [7] 13% | [2]; [8] 13% | [3]; [7] 12% | [3]; [8] 12% | [4]; [7] 12% | [4]; [8] 12% | [4]; at 50.0 µM 68.5% | [5]; [7] -4% | [5]; [8] -4% | [6]; [7] 10% | [6]; [8] 10% | [6]; at 50.0 µM 44%
active: [1]; at 50.0 µM 83.7% | [2]; at 50.0 µM 92% | [3]; at 50.0 µM 90.7% | [5]; at 50.0 µM 91.5%

S=C1NCCN1
inactive: [1]; [7] 1% | [1]; [8] 65% | [1]; at 50.0 µM 12.2% | [2]; [7] -4% | [2]; [8] 15% | [2]; at 50.0 µM 14.7% | [3]; [7] 0% | [3]; [8] 35% | [3]; at 50.0 µM -17.6% | [4]; [7] 5% | [4]; [8] 14% | [4]; at 50.0 µM 38.5% | [5]; [7] -1% | [5]; [8] 21% | [5]; at 50.0 µM -2.65% | [6]; [7] 2% | [6]; [8] 51% | [6]; at 50.0 µM 4.95%

O=C1C(CCl)(CCl)CCC12CNC(Cl)(Cl)C2 (configuration not stated)
inactive: [1]; [7] -1% | [1]; [8] 0% | [1]; at 50.0 µM 6.8% | [2]; [7] -1% | [2]; [8] 4% | [2]; at 50.0 µM 15.8% | [3]; [7] 1% | [3]; [8] 0% | [3]; at 50.0 µM 21.6% | [4]; [7] 1% | [4]; [8] 5% | [4]; at 50.0 µM 39.6% | [5]; [7] -3% | [5]; [8] -5% | [5]; at 50.0 µM 23.2% | [6]; [7] -1% | [6]; [8] 0% | [6]; at 50.0 µM 28.8%

C[C@H]1CC[C@@]2(NC1)O[C@H]1C[C@H]3[C@@H]4CC[C@H]5C[C@@H](O)CC[C@]5(C)[C@H]4CC[C@]3(C)[C@H]1[C@@H]2C
inactive: [1]; [7] 42% | [2]; [7] 27% | [3]; [7] 66% | [4]; [7] 54% | [5]; [7] 64% | [6]; [7] 33%
active: [1]; [8] 96% | [1]; at 50.0 µM 92.2% | [2]; [8] 98% | [2]; at 50.0 µM 93.8% | [3]; [8] 99% | [3]; at 50.0 µM 93.5% | [4]; [8] 98% | [4]; at 50.0 µM 91.5% | [5]; [8] 99% | [5]; at 50.0 µM 92.5% | [6]; [8] 98% | [6]; at 50.0 µM 86.8%

C[n+]1c(/C=C/c2ccc(O)c3ccccc23)[se]c2ccccc21
active: [1]; [8] 78% | [1]; at 50.0 µM 84.8% | [3]; [8] 76% | [3]; at 50.0 µM 87.1% | [5]; at 50.0 µM 74.6% | [6]; [8] 81% | [6]; at 50.0 µM 78.9%
inactive: [1]; [7] -3% | [2]; [7] -13% | [2]; [8] 40% | [2]; at 50.0 µM 47.4% | [3]; [7] -24% | [4]; [7] -2% | [4]; [8] 16% | [4]; at 50.0 µM 41.2% | [5]; [7] -5% | [5]; [8] 20% | [6]; [7] 13%

CCOC(=O)C(Cl)Cl
inactive: [1]; [7] -1% | [1]; [8] 0% | [1]; at 50.0 µM -32.4% | [2]; [7] 3% | [2]; [8] -2% | [2]; at 50.0 µM -2.7% | [3]; [7] 0% | [3]; [8] -2% | [3]; at 50.0 µM -5.25% | [4]; [7] -2% | [4]; [8] -4% | [4]; at 50.0 µM -39.8% | [5]; [7] 1% | [5]; [8] -5% | [5]; at 50.0 µM -18.3% | [6]; [7] 2% | [6]; [8] -2% | [6]; at 50.0 µM 33.4%

CCC1CN1P(=O)(Oc1ccccc1)N1CC1CC (configuration not stated)
inactive: [1]; [7] -2% | [1]; [8] 15% | [1]; at 50.0 µM -5.7% | [2]; [7] -1% | [2]; [8] -42% | [2]; at 50.0 µM -17.2% | [3]; [7] -1% | [3]; [8] 2% | [3]; at 50.0 µM -14.8% | [4]; [7] -11% | [4]; [8] -7% | [4]; at 50.0 µM -16.4% | [5]; [7] 7% | [5]; [8] 52% | [5]; at 50.0 µM 57.5% | [6]; [7] -2% | [6]; [8] 6% | [6]; at 50.0 µM -20%

CC[C@@H](C)[C@@H]1NC(=O)C(NC(=O)C(CC(C)C)N(C)C(=O)C2CCCN2C(=O)C(C)O)C(C)OC(=O)C(Cc2ccc(OC)cc2)N(C)C(=O)C2CCCN2C(=O)C(CC(C)C)NC(=O)C(C)C(=O)C(C(C)C)OC(=O)C[C@H]1O (some centres not stated)
active: [1]; [8] 96% | [1]; at 50.0 µM 81.3% | [2]; [7] 73% | [2]; [8] 99% | [2]; at 50.0 µM 83.5% | [3]; [8] 89% | [3]; at 50.0 µM 83.2% | [4]; [8] 74% | [4]; at 50.0 µM 80.6% | [5]; [8] 72% | [5]; at 50.0 µM 85.2% | [6]; [8] 98% | [6]; at 50.0 µM 79.8%
inactive: [1]; [7] 51% | [3]; [7] 58% | [4]; [7] 43% | [5]; [7] 28% | [6]; [7] 50%

CCCCCCCCCCCCCC(=O)O[C@H]1CC[C@H](NC(=O)[C@H](OC)[C@H](O)[C@@H](O)[C@H](O)/C=C/C(C)C)C(=O)NC1
active: [1]; [8] 93% | [1]; at 50.0 µM 88.1% | [2]; [8] 96% | [2]; at 50.0 µM 87.4% | [3]; [8] 92% | [3]; at 50.0 µM 89.5% | [4]; [8] 93% | [4]; at 50.0 µM 71.5% | [5]; [8] 96% | [5]; at 50.0 µM 92.2% | [6]; [8] 94% | [6]; at 50.0 µM 85.6%
inactive: [1]; [7] -1% | [2]; [7] 4% | [3]; [7] -2% | [4]; [7] 11% | [5]; [7] 4% | [6]; [7] -1%
